From the supplement of paper PMC8975748
Counter-ions that a name gives are not always drawn.

system: Saccharomyces cerevisiae BY4741 SeMeCo community; experiment: z-score of subpopulation abundance vs DMSO median, subpopulation auxotrophic for HUM; higher = larger share of this subpopulation than in DMSO controls; details: 10 µM; 24 h; SM minimal medium; subpopulation (auxotrophy): HUM
Description: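 Fluorescent four-plasmid SeMeCo (self-establishing metabolically cooperating S. cerevisiae BY4741 community; plasmids pH-mRuby2, pL-mWasabi, pU-eCFP, pM-TagRFP657) was grown 24 h in minimal SM medium with each Selleck FDA-approved drug at 10 µM in 384-well plates. Cells were fixed and imaged by high-content confocal microscopy. For each auxotrophic subpopulation (and the prototroph), a z-score gives the deviation from the DMSO vehicle-control population median.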

Structure (SMILES)	z-score of subpopulation abundance
CCCN1CCCC[C@H]1C(=O)Nc1c(C)cccc1C [Ropivacaine]	-0.48
COc1ccc2cc(C(=O)O)ccc2c1 [6-Methoxy-2-naphthoic acid]	-1.83
CC(=O)[C@H]1CC[C@H]2[C@@H]3CCC4=CC(=O)CC[C@]4(C)[C@H]3CC[C@]12C [Progesterone]	-0.62
COc1cc(NC(C)CCCN)c2ncccc2c1 (stereo not given) [Primaquine Diphosphate]	-1.39
O=C1c2c(O)ccc(O)c2C(=O)c2c(NCCNCCO)ccc(NCCNCCO)c21 [Mitoxantrone 2HCl]	-6.42
Oc1c(Cl)cc(Cl)c(Cl)c1Cc1c(O)c(Cl)cc(Cl)c1Cl [Hexachlorophene]	14
COc1cc2c(cc1OC)C(=O)C(CC1CCN(Cc3ccccc3)CC1)C2 (stereo not given) [Donepezil]	-0.13
Cc1nnc(SCC2=C(C(=O)O)N3C(=O)[C@@H](NC(=O)Cn4cc(Cl)c(=O)c(Cl)c4)[C@H]3SC2)s1 [Cefazedone]	0.05
C[C@@H](O)[C@H]1C(=O)N2C(C(=O)O)=C(SCCNC=N)C[C@H]12 [Imipenem]	0.59
CCC[C@@H]1C[C@@H](C(=O)N[C@@H]([C@H]2O[C@H](SC)[C@H](OP(=O)(O)O)[C@@H](O)[C@H]2O)[C@H](C)Cl)N(C)C1 [Clindamycin Phosphate]	0.81
CN1CCN(CC(=O)N2c3ccccc3C(=O)Nc3cccnc32)CC1 [Pirenzepine dihydrochloride]	-0.75
Nc1ccc2cc3ccc(N)cc3nc2c1 [Proflavine Hemisulfate]	-4.39
CC(=O)OCC1=C(C(=O)O)N2C(=O)[C@@H](NC(=O)Cc3cccs3)[C@H]2SC1 [Cephalothin]	-0.69
CN[C@@H]1[C@@H](O)[C@@H](O[C@@H]2[C@@H](O)[C@H](O[C@H]3O[C@H](CN)[C@@H](O)[C@H](O)[C@H]3O)[C@@H](N)C[C@H]2NC(=O)[C@@H](O)CN)OC[C@]1(C)O [Isepamicin Sulphate]	0.82
C#C[C@]1(O)CC[C@H]2[C@@H]3CCC4=CCCC[C@@H]4[C@H]3C(=C)C[C@@]21CC [Desogestrel]	-0.05
Cc1cccc(N(C)C(=S)Oc2ccc3ccccc3c2)c1 [Tolnaftate]	-0.16
CN[C@@H]1[C@@H](O[C@H]2O[C@H](CO)[C@@H](N)[C@H](O)[C@H]2O)OC2C[C@@H](N)[C@@H](O[C@H]3[C@H](O)[C@@H](O)[C@H](N)C[C@@H]3N)OC2[C@@H]1O (stereo not given in full) [Apramycin Sulfate]	0.37
CC[C@@H](CO)NCCN[C@@H](CC)CO [Ethambutol 2HCl]	0.7
Oc1ccc(C2CNCCc3c2cc(O)c(O)c3Cl)cc1 (stereo not given) [Fenoldopam mesylate]	-0.92
CCN1CCN(C(=O)N[C@@H](C(=O)N[C@@H]2C(=O)N3C(C(=O)O)=C(CSc4nnnn4C)CS[C@H]23)c2ccc(O)cc2)C(=O)C1=O [Cefoperazone]	-0.49

Structure (SMILES)	z-score of subpopulation abundance
C[C@@H](O)[C@H]1C(=O)N2C(C(=O)O)=C(S[C@@H]3CN[C@H](C(=O)N(C)C)C3)[C@H](C)[C@H]12 [Meropenem Trihydrate]	-0.48
O=c1[nH]cc(F)c(=O)[nH]1 [Fluorouracil (5-Fluoracil, 5-FU)]	12.3
CN(C)CCc1c[nH]c2ccc(Cn3cncn3)cc12 [Rizatriptan Benzoate]	-0.59
CC(C)Cc1ccc(C(C)C(=O)O)cc1 (stereo not given) [Ibuprofen Lysine]	-3.01
CC(C)(O/N=C(\C(=O)N[C@@H]1C(=O)N2C(C(=O)[O-])=C(C[n+]3ccccc3)CS[C@H]12)c1csc(N)n1)C(=O)O [Ceftazidime]	0.14
NC12CC3CC(CC(C3)C1)C2 [Amantadine]	0.47
CC(C(=O)O)c1ccc2c(c1)CC(=O)c1ccccc1S2 (stereo not given) [Zaltoprofen]	-0.7
CC(C)[C@H]1CC[C@H](C(=O)N[C@H](Cc2ccccc2)C(=O)O)CC1 [Nateglinide]	-0.11
CO[C@@H]1[C@H](OC(=O)/C=C/C=C/C=C/C=C/C(=O)O)CC[C@]2(CO2)[C@H]1[C@@]1(C)O[C@@H]1CC=C(C)C [Fumagillin]	0.96
Nc1ccc(S(N)(=O)=O)cc1 [Sulfanilamide]	0.6
COC(=O)C1=C(C)NC(C)=C(C(=O)OC(C)(C)CN(C)CCC(c2ccccc2)c2ccccc2)C1c1cccc([N+](=O)[O-])c1 (stereo not given) [Lercanidipine hydrochloride]	0.37
C#CCN(C)Cc1ccccc1 [Pargyline hydrochloride]	0
Nc1ccc(S(=O)(=O)Nc2ccnn2-c2ccccc2)cc1 [Sulfaphenazole]	-0.72
CN1[C@@H]2CC[C@H]1C[C@@H](OC(c1ccccc1)c1ccccc1)C2 [Benztropine mesylate]	-0.47
Oc1c(Br)cc(Br)c2cccnc12 [Broxyquinoline]	15.8
Oc1c(Cl)cc(Cl)c2cccnc12 [Chloroxine]	19.8
CCC1(c2ccccc2)C(=O)NCNC1=O [Primidone]	0.42
CC(C)[N+](C)(CCOC(=O)C1c2ccccc2Oc2ccccc21)C(C)C [Propantheline bromide]	-1.29
Nc1ccc(S(=O)(=O)NC(=O)c2ccccc2)cc1 [Sulfabenzamide]	-1.03
COC(=O)C1=C(C)NC(C)=C(C(=O)OCCN2CCN(C(c3ccccc3)c3ccccc3)CC2)C1c1cccc([N+](=O)[O-])c1 (stereo not given) [Manidipine 2HCl]	1.21
